mTORC1 inh: reduces mTORC1 signaling in Tsc2 and p53 null MEF cells | Tsc2-/- p53-/- MEF, phospho-rpS6 immunofluorescence/PI, 24 h | Potency, µM (top dose mostly 38.3 µM), for the others: at the highest dose activity change, negative = inhibition, most hits filed as inhibitors | 0.78% of 44,000 active;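 further: plate controls were DMSO for no effect and rapamycin for full effect; nearly all actives have a fitted effect of over 50% in size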
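Tsc2-/-, p53-/- MEFs (empty-vector stable line) in DMEM + 10% FBS were treated with compounds 24 h at 37 degree Celsius, fixed, and immunostained for phospho-rpS6 (Alexa-488) with propidium iodide counterstain. Laser-scanning cytometry gave % positive cells, normalized against 7.5 nM rapamycin and DMSO.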
HTT promoter inh: inhibitors of huntingtin promoter activity; HEK293 HTT promoter firefly luciferase reporter, 24 h; Potency, µM (highest dose often 57.5 µM), for the others: at the top dose activity change, negative = inhibition, most hits filed as inhibitors; 0.93% of 48,000 active; AID 1508623; further: nearly all actives have a fitted effect of over 50% in size
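Luminescence was read after Dual-Glo reagent and a 10 min room-temperature incubation. Values were normalized to vehicle (0% activity) and zero RLU (-100% activity). Reporter HEK293 cells had been exposed to compounds (up to 57.5 uM final) for 24 h.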
PMP22 txn prim: modulates PMP22 transcription in S16 Schwann cells; AID 1508649; S16 Pmp22-F2sN Schwann cells, FLuc/NLuc coincidence luminescence, 24 h; Potency, µM (doses to about 57.5 µM), inactives show at the highest dose activity change, negative = inhibition, usual class: inhibitors; 2% of 43,000 active; active means clear falling dose curves in both reporters; inconclusive means both reporters move, but less clearly or upward; inactive means either reporter flat; the % is the NLuc reporter signal; further: on the % scale 0 is the no-effect control and ±100 the full control effect
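Schwann cells carrying the coincidence reporter were exposed to library compounds for 24 h at 37C, then lysed and read for FLuc and, after quenching, NLuc luminescence on a CCD imager.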
S16 F2sN tox: toxic to S16 Pmp22-F2sN Schwann cells. 0.48% of 43,000 active. Potency, µM (titrated, usually from 57.5 µM), without a hit: top-dose activity change, negative = cytotoxicity, most hits filed as cytotoxic. S16 Pmp22-F2sN Schwann cells (luciferase reporters placed in the Pmp22 gene) viability, CellTiter-Glo, 24 h; further: on the % scale 0 is the no-effect control and ±100 the full control effect; nearly all actives have a fitted effect of over 65% in size
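CellTiter-Glo counter-screen, qHTS, 1536-well. Cells: S16(c9) Pmp22-F2sN, 500-1,000/well in DMEM + 10% FBS. Cpd 23 nL pin transfer, 24 h, 37C/5% CO2. Read: luminescence, CCD imager.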
HTT-AS promoter: activates huntingtin-antisense promoter activity; HEK293 HTT-AS promoter firefly luciferase reporter, 24 h; response scale: percent change from vehicle, -100% = no light; Potency, µM (highest dose often 57.5 µM), without a hit: at the top dose activity change, positive = activation, hits mostly activators; 0.24% of 48,000 active; further: nearly all actives have a fitted effect of over 55% in size
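Firefly luciferase readout (Dual-Glo, 10 min RT) after 24 h, 37 °C compound exposure (final up to 57.5 uM) of HEK293 reporter cells cultured 24 h beforehand; PTC124 at 50 uM final as control inhibitor; activity scaled vehicle 0%, zero RLU -100%.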
Numbers without * were called inactive; ? = inconclusive; . = no result shown; ! = not confirmed by another sample; [ ] = dose if it differs, or a comment. A selection: hits, their analogues and other compounds. The true share with any hit is near 3.6%. Unless noted, the call rests on the fitted dose curve; in most records, active means well fitted curve in the direction sought with a large enough effect; inconclusive means small, poorly fitted or top-dose-only effect, or another doubt; inactive means no such curve, though single readings can be large; an effect the other way counts as inactive or inconclusive. Potency means the concentration at half of the fitted maximal effect.

SMILES	mTORC1 inh	HTT promoter inh	PMP22 txn prim	S16 F2sN tox	HTT-AS promoter
Cc1cc(F)ccc1S(=O)(=O)NCC(c1ccco1)S(=O)(=O)c1cccs1 (stereo not drawn)	1%	-17%	?	16µM*	-5%
COc1ccccc1CNC(=O)c1ccc2nc(N3CCCCC3)sc2c1	1%	?	1%	4%	-28%
CCN1CCN(CCCNC(=O)Cn2c(-c3cccs3)cc3ccccc32)CC1	-10%	-19%	?	?	-7%
CCCCCCCCc1ccc(CCC(N)(CO)CO)cc1	.	-11%	.	.	-16%
COc1ccc(NC(=O)CCS(=O)(=O)c2nc(-c3cccs3)cc(C(F)(F)F)n2)cc1OC	13µM*	?	?	?	-94%
CCC(=O)N1CCc2cc(Br)cc(S(=O)(=O)N3CCCC(C(=O)NCc4ccc(OC)cc4)C3)c21 (stereo not drawn)	-20%	-11%	?	21%	-22%
Cc1ccccc1C(C(=O)NC1CCCCC1)N(C(=O)Cn1ccnc1C)c1cccc(F)c1 (stereo not drawn)	.	7%	.	.	?
CCS(=O)(=O)c1ncc(Cl)c(C(=O)Nc2ccccc2)n1	1.8µM*	?	2.2µM*	6.3µM*	-94%
CC(C)N(CCCNC(=O)Nc1ccc(C(C)(C)C)cc1)C[C@H]1O[C@@H](n2cc(Br)c3c(N)ncnc32)[C@H](O)[C@H]1O	.	?	.	.	-74%
CN1CCN(C2(CNC(=O)c3ccc(C(C)(C)C)cc3)CCCCC2)CC1	16µM*	-12%	?	?	-16%
COc1cc2nc(SCC(=O)Nc3cccc(C)c3)n3nc(-c4ccccc4)nc3c2cc1OC	-18%	-1%	8%	5%	-11%
Cc1cccc2nc(-c3ccccn3)c(Nc3ccc(F)cc3)n12	-16%	?	13µM*	?	-45%
COC(=O)CSc1nnc(-c2cccc(O)c2)o1	-1%	-1%	-6%	11%	-3%
COc1cccc(Nc2sc(C(=O)c3ccc(Cl)cc3)c(N)c2C(=O)NCc2ccc(C)cc2)c1	?	?	8.9µM*	?	-38%
COc1cc(Nc2nc(SCC(=O)c3ccc(Cl)c(Cl)c3)nc3ccccc23)cc(OC)c1	12µM*	-24%	?	-6%	-36%
O=C1c2[nH]nc(-c3ccccc3O)c2C(c2ccc(Cl)cc2)N1CCc1ccccc1 (stereo not drawn)	16µM*	?	?	-27%	-46%
CNC(=O)c1ccc(N2C(=S)N(c3cnc(C#N)c(C(F)(F)F)c3)C(=O)C23CCC3)cc1F	.	?	.	.	-9%
OC[C@H]1O[C@@H](n2cnc3c2NC=NC[C@@H]3O)C[C@H]1O	.	-9%	.	.	-21%
O=C(CCNS(=O)(=O)c1ccc2c(c1)CCN2C(=O)C1CC1)N1CCN(c2cccc(C(F)(F)F)c2)CC1	-17%	28µM*	?	?	-49%
Cc1ccc2nc(-c3ccc(Cl)s3)c(Nc3ccc4c(c3)OCCO4)n2c1	7%	41%	-16%	4%	4.5µM*
O=C(Nc1ccc(Cl)c(Cl)c1)N(Cc1c[nH]c2ccccc12)C1CCCCC1	-14%	47%	?	?	?
CCOc1ccc(CNC(=O)c2ccc(NC(=O)N3CCCCc4ccccc43)cc2)cc1	1%	-8%	-21%	?	-6%
CC(=O)c1ccc(NC(=O)c2nc(-c3ccccc3)n(-c3ccccc3)n2)cc1	3%	-2%	?	13%	-14%
Cc1nc2cccnc2n1-c1cccc(C(=O)N2CCN(c3ccc(Cl)cc3)CC2)c1	-15%	10µM*	16µM*	?	-45%
CCOc1cccc(C2CC(=O)Nc3cc4c(cc32)OCCO4)c1 (stereo not drawn)	21µM*	?	?	?	-42%
SMILES	mTORC1 inh	HTT promoter inh	PMP22 txn prim	S16 F2sN tox	HTT-AS promoter
COc1ccc(OCC(O)Cn2c(NCCO)nc3c2c(=O)n(C)c(=O)n3C)cc1 (stereo not drawn)	0%	14µM*	?	-1%	-67%
CC(C)c1nn2c(=O)cc(COC(=O)c3cccs3)nc2s1	-15%	47%	-15%	-18%	4µM*
CC(C)c1ccc(S(=O)(=O)c2cnc(SCC(=O)Nc3ccc(F)cc3F)nc2N)cc1	-1%	?	?	25%	-30%
COc1ccc(Cl)cc1C1CC(=O)Nc2cc3c(cc21)OCCO3 (stereo not drawn)	?	?	2.5µM*	?	-46%
O=C(O)[C@@H](c1ccc(OCc2ccc3ccccc3n2)cc1)C1CCCC1	.	6%	.	.	14%
CCOC(=O)[C@H]1O[C@H]1C(=O)N[C@@H](CC(C)C)C(=O)NCCC(C)C	.	-10%	.	.	-7%
O=C(CCS(=O)(=O)c1nc(-c2cccs2)cc(C(F)(F)F)n1)Nc1cccc(O)c1	13µM*	?	?	?	-94%
Oc1ccc(NCc2ccccc2OCc2ccccc2Cl)cc1	-28%	-18%	7µM*	20µM*	-11%
Cc1ccc(-c2c(C)n3c4c(=O)n(C)c(=O)n(C)c4nc3n2CCO)cc1	-29%	2µM*	4.8µM*	?	-43%
COc1ccc(N2CCN(C(=O)c3nc(SC)ncc3Cl)CC2)cc1	-6%	-21%	-6%	4%	3%
Oc1ccc(C2CCN(c3ccnc4ccccc34)CC2)cc1O	.	?	.	.	-24%
CCNC(=O)CCCC=CC[C@@H]1[C@H](C=CC(O)CCc2ccccc2)[C@@H](O)C[C@@H]1O (stereo partly drawn)	.	-7%	.	.	-7%
CCOC(=O)c1ccc(NC(=O)c2nc(S(=O)(=O)Cc3ccccc3)ncc2Cl)cc1	?	?	1.9µM*	5µM*	-96%
Cc1ccc(-n2nc(C(=O)N3CCN(c4cccc(C(F)(F)F)c4)CC3)c(=O)n(C)c2=O)cc1	-6%	32µM*	?	-24%	-32%
Cc1ccc(NC(=O)NCC2CCN(Cc3cccc(Cl)c3)CC2)cc1Cl	10µM*	?	?	?	-13%
Cc1cc(Cl)ccc1NC(=O)CN1C(=O)C(=O)c2ccccc21	10µM*	-11%	?	?	-12%
Cc1ccccc1CS(=O)(=O)c1ncc(Cl)c(C(=O)Nc2nnc(C(C)C)s2)n1	9.3µM*	?	7µM*	?	-95%
CC(C=CC=C(C)C=CC1=C(C)CCCC1(C)C)=CC=CC=C(C)C=CC=C(C)C=CC1=C(C)CCCC1(C)C	.	7%	.	.	-8%
Cc1ccc(-n2ncc(C(=O)NCCCN3CCc4ccccc4C3)c2C2CCN(C(=O)OC(C)(C)C)CC2)c(C)c1	9.3µM*	-14%	?	?	-22%
COc1ccc(CCNC(=O)c2nc(SCc3ccccc3F)ncc2Cl)cc1OC	-26%	18µM*	?	-4%	-48%

From PubChem
